PMK inhibit = S. pneumoniae PMK inhibitors, primary screen, biochemical, mevalonate pathway, pilot trial included; actives 0.49% (n = 65,000); phosphomevalonate kinase (Streptococcus pneumoniae D39); purified PMK, PK/LDH-coupled NADH absorbance 340 nm; inhibition, % at 10 µM;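 active means top-ranked compounds by inhibition in the single 10 µM screen, taking a fixed number of the strongest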;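 further: 0% = full reaction with DMSO carrier and 100% = background rate without enzyme reaction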
Fluor 339 460 = intrinsic fluorescence of library compounds, ex339/em460 – biochemical, MLSMR library, data from DPM-DC assay, artefact control, profiling panel. compound autofluorescence, ex339/em460 nm, NADH buffer; stronger effect = higher value; 1 = no-compound wells, NADH background. fluorescence fold increase at 10 µM. actives 5.5% (n = 65,000). AID 709, 2007;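 active means at 10 µM, mean starting fluorescence two-fold or more over control wells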;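 further: signal is the first read of a kinetic run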
Spn DPM-DC inh = S. pneumoniae DPM-DC inhibitors, primary screen, biochemical, PK/LDH-coupled NADH fluorescence; purified DPM-DC; calls only at 10 µM; actives 0.49% (n = 65,000); AID 556, 2006;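 active means the 320 compounds with the highest percent inhibition in the single-dose primary screen, excluding strongly autofluorescent ones, cut at about 32% in these data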;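 further: kinetic rate of NADH fluorescence loss reporting ADP formed by the decarboxylase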
NADH coupling = inhibitors of PK/LDH coupling enzymes, profiling panel, artefact control, biochemical, MLSMR library; coupled PK/LDH NADH assays, four targets; IC50, µM (highest dose often 10 µM), without a hit: top-dose inhibition; actives 0.02% (n = 65,000);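 active means single-dose screening hits from any of four coupled enzyme assays that gave an IC50 when retested across doses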;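 further: the DPM-DC format reads NADH fluorescence rather than 340 nm absorbance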
Spn MK inh = S. pneumoniae MK inhibitors, primary screen, biochemical, PK/LDH-coupled NADH absorbance; mevalonate kinase [Streptococcus pneumoniae D39]; purified MK, PK/LDH-coupled NADH absorbance 340 nm; inhibition, % at 10 µM; actives 0.48% (n = 65,000); AID 555, 2006;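 active means ranked among the strongest by inhibition in the single 10 µM screen, a fixed top-ranked set picked for dose follow-up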
A340 absorber = compound light absorbance at 340 nm, profiling panel, artefact control, biochemical, MLSMR library, data from PS, PMK, MK assays | compound absorbance at 340 nm, fold over control | fold change at 10 µM | 65,000 tested, under 10 active | AID 708, 2007;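 active means at 10 µM dose, initial 340 nm absorbance at least 2 fold that of control wells; inactive means change under 2 fold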;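 further: initial absorbance extrapolated from kinetic A340 decline of NADH oxidation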
* marks the source's active call; other numbers are inactive results. Hits are enriched below; roughly 6.8% of the tested compounds scored in any of these assays.

How did CCN(CC)c1ccc2cc(-c3nc4ccccc4[nH]3)c(=O)oc2c1 do in these assays?
PMK inhibit: inactive; Fluor 339 460: 1.1; Spn DPM-DC inh: inactive; NADH coupling: 8%; Spn MK inh: 37; A340 absorber: 0.8

How did Cc1cc2nc(-c3ccc(SCC(=O)N4CCOCC4)nc3)[nH]c2cc1C do in these assays?
PMK inhibit: 3; Fluor 339 460: 2.2*; NADH coupling: 5%; Spn MK inh: 7; A340 absorber: 1.1

Results for Cc1ccc(-c2oc3ncnc(N)c3c2-c2ccc(C)cc2)cc1 ?
PMK inhibit: 3; Fluor 339 460: 3.5*; NADH coupling: 4%; Spn MK inh: 5; A340 absorber: 1.1

Results for CCOc1cc(C)c(Cl)cc1S(=O)(=O)NCC1CCCO1 (stereo not given) ?
PMK inhibit: 0; Fluor 339 460: 1.1; Spn DPM-DC inh: inactive; NADH coupling: 3%; Spn MK inh: 8; A340 absorber: 1

How did O=C(CN1CCN(c2ncccn2)CC1)NCCC1=CCCCC1 do in these assays?
PMK inhibit: 2; Fluor 339 460: 1.2; Spn DPM-DC inh: inactive; NADH coupling: 22%; Spn MK inh: 49*; A340 absorber: 1.1

What do the screens show for `Cc1onc(-c2ccccc2)c1C(=O)N1CCc2ccccc21`?
PMK inhibit: 1; Fluor 339 460: 1.1; Spn DPM-DC inh: inactive; NADH coupling: 4%; Spn MK inh: 11; A340 absorber: 0.99

What do the screens show for `Cn1c2ccccc2c2cc(C(=O)OCC(=O)N3CC(=O)Nc4ccccc43)sc21`?
PMK inhibit: 13; Fluor 339 460: 2.1*; NADH coupling: 7%; Spn MK inh: 0; A340 absorber: 1.2

How did Cc1cccn2c(=O)c(C=NCc3ccco3)c(Nc3ccc(Cl)cc3)nc12 do in these assays?
PMK inhibit: 10; Fluor 339 460: 1; Spn DPM-DC inh: inactive; NADH coupling: 3%; Spn MK inh: 0; A340 absorber: 1.1

How did Cc1cc(C(=O)NCCCn2ccnc2)cs1 do in these assays?
PMK inhibit: 4; Fluor 339 460: 1.1; Spn DPM-DC inh: inactive; NADH coupling: 4%; Spn MK inh: 6; A340 absorber: 1

What do the screens show for `Cc1cccc(N2C(N)=C(C#N)C(C#N)(C#N)C2c2ccccc2)c1` (stereo not given)?
PMK inhibit: 0; Fluor 339 460: 2.7*; Spn DPM-DC inh: inactive; NADH coupling: 12%; Spn MK inh: 11; A340 absorber: 1

Results for Cc1ccccc1NC(=O)CSc1nc(N)c(C#N)c(-c2cccs2)c1C#N ?
PMK inhibit: 8; Fluor 339 460: 1.6; Spn DPM-DC inh: inactive; NADH coupling: 5%; Spn MK inh: 0; A340 absorber: 1

Results for CSc1nc(NCc2ccco2)c2c3c(sc2n1)CN(C)CC3 ?
PMK inhibit: 0; Fluor 339 460: 1.8; Spn DPM-DC inh: inactive; NADH coupling: 7%; Spn MK inh: 10; A340 absorber: 1.1

How did CCOC(=O)C1=C(C)NC(=O)NC1c1cc(Br)c(O)c(OC)c1 (stereo not given) do in these assays?
PMK inhibit: 8; Fluor 339 460: 0.78; Spn DPM-DC inh: inactive; NADH coupling: 13%; Spn MK inh: 10; A340 absorber: 1

Results for COC(=O)CCCC(=O)Nc1c(F)c(F)c(F)c(F)c1F ?
PMK inhibit: 10; Fluor 339 460: 1.1; Spn DPM-DC inh: inactive; NADH coupling: 4%; Spn MK inh: 2; A340 absorber: 1.1

How did COc1c(Br)cc(Br)cc1C(=O)O do in these assays?
PMK inhibit: 15; Fluor 339 460: 1.1; Spn DPM-DC inh: inactive; NADH coupling: 7%; Spn MK inh: 7; A340 absorber: 0.99

What do the screens show for `CN1CCN(CCCNC(=O)c2cn(C3CCCCC3)c(=O)c3c2c2ccccc2n3C)CC1`?
PMK inhibit: 20; Fluor 339 460: 2.1*; NADH coupling: 12%; Spn MK inh: 3; A340 absorber: 1.1

Results for Cc1ccc2[nH]c(=O)c(-c3noc(C(C)C)n3)cc2c1 ?
PMK inhibit: 0; Fluor 339 460: 2.2*; NADH coupling: 2%; Spn MK inh: 4; A340 absorber: 1.1

How did Cc1ccc(-c2noc(CCC(=O)NCCN3CCc4ccccc4C3)n2)cc1 do in these assays?
PMK inhibit: 25*; Fluor 339 460: 1.1; Spn DPM-DC inh: inactive; NADH coupling: 8%; Spn MK inh: 0; A340 absorber: 1

How did O=C(c1ccccc1F)N(Cc1ccccc1)C1CCS(=O)(=O)C1 (stereo not given) do in these assays?
PMK inhibit: 14; Fluor 339 460: 1.2; Spn DPM-DC inh: active; NADH coupling: 44%; Spn MK inh: 29; A340 absorber: 1.1

What do the screens show for `Cc1ccc(C(=O)C2COC(=O)C2)cc1` (stereo not given)?
PMK inhibit: 6; Fluor 339 460: 1; Spn DPM-DC inh: inactive; NADH coupling: 1%; Spn MK inh: 0; A340 absorber: 0.99

Results for O=C1Nc2ccc(S(=O)(=O)N3CCOCC3)c3cccc1c23 ?
PMK inhibit: 0; Fluor 339 460: 4*; NADH coupling: 2%; Spn MK inh: 4; A340 absorber: 1.1

How did Cc1nc(CC(=O)N2CCN(c3cccc(C)c3C)CC2)cs1 do in these assays?
PMK inhibit: 13; Fluor 339 460: 1; Spn DPM-DC inh: inactive; NADH coupling: 7%; Spn MK inh: 7; A340 absorber: 0.98

How did CCOc1ccc(N2C(=O)CC(N3CC(C)OC(C)C3)C2=O)cc1 (stereo not given) do in these assays?
PMK inhibit: 9; Fluor 339 460: 1; Spn DPM-DC inh: inactive; NADH coupling: 4%; Spn MK inh: 9; A340 absorber: 1.1

How did COc1cccc(OC)c1OCCCc1c(C)n[nH]c1C do in these assays?
PMK inhibit: 14; Fluor 339 460: 1; Spn DPM-DC inh: inactive; NADH coupling: 5%; Spn MK inh: 0; A340 absorber: 0.99

What do the screens show for `Nc1ccc(-c2nc3ccccc3[nH]2)cc1`?
PMK inhibit: 0; Fluor 339 460: 2.1*; NADH coupling: 3%; Spn MK inh: 6; A340 absorber: 1.1

What do the screens show for `O=S(=O)(N1CCOCC1)n1c(Cc2ccccc2)nc2ccccc21`?
PMK inhibit: 6; Fluor 339 460: 1.1; Spn DPM-DC inh: inactive; NADH coupling: 2%; Spn MK inh: 0; A340 absorber: 1.1

How did CCn1c(SCC(=O)Nc2cccc(C)c2)nc2c(c1=O)SC(C)C2 (stereo not given) do in these assays?
PMK inhibit: 17; Fluor 339 460: 1; Spn DPM-DC inh: inactive; NADH coupling: 2%; Spn MK inh: 0; A340 absorber: 1

Compound activity as filed in PubChem.
